# Assay results taken from the supplement of paper PMC7156485.
# What was measured:
# Details in all cases: concentration: 10 µM; 24 h
# [1] = tested on: HCC1569; assay: cell number relative to DMSO (% of DMSO); higher = more cells (less growth inhibition / toxicity)
# How it was run: (§1)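 H1.0 nuclear intensity or cell number is expressed as percent of the plate control, with the median of replicates taken. HCC1569 and TDF cells were treated with compounds at 10 µM for 24 h at 37 °C, in triplicate, then fixed and immunostained for H1.0 with DAPI as a nuclear stain. HCC1569 values were smoothed to correct for positional effects.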
# [2] = tested on: TDF; assay: as above
# How it was run: as §1
# [3] = tested on: TDF; assay: H1.0 immunofluorescence intensity relative to DMSO (% of DMSO); higher = stronger H1.0 induction, active = 120 or more
# How it was run: as §1
# [4] = tested on: HCC1569; assay: H1.0 immunofluorescence intensity relative to DMSO (% of DMSO); higher = stronger H1.0 induction, active = 140 or more
# How it was run: as §1
# 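Throughout, for H1.0 immunofluorescence intensity relative to DMSO: TDF is a line of transformed human dermal fibroblasts of mesenchymal origin.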
# 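Throughout, for cell number relative to DMSO: TDF denotes transformed human dermal fibroblasts of mesenchymal origin.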
SMILES,cell number [1],cell number [2],H1.0 immunofluorescence intensity [3],H1.0 immunofluorescence intensity [4]
COC(=O)C(Cc1ccc(OCCn2c(=O)sc3cc(C(=O)c4ccccc4)ccc32)cc1)C(=O)OC,102,91.8,93.3 (inactive),105 (inactive)
CCOC(=O)[C@H](Cc1ccc([N+](=O)[O-])cc1)NC(=O)c1ccccc1 [ethyl (2S)-2-(benzoylamino)-3-(4-nitrophenyl)propanoate],101,98.3,93.8 (inactive),95 (inactive)
O=c1[nH]c2cc(C(F)(F)F)ccc2n1-c1cc(C(F)(F)F)ccc1O,101,95.9,96.6 (inactive),98.4 (inactive)
CCCCC=CCCCCCCCCC(=O)O [10(E)-Pentadecenoic acid],103,95.8,110 (inactive),101 (inactive)
CC(C)(C)c1onc(OCP(=O)(O)O)c1CC(N)C(=O)O (configuration not stated),104,113,91.2 (inactive),95.1 (inactive)
CC1CNCCN1S(=O)(=O)c1cccc2cnccc12.Cl.Cl (configuration not stated) [H-7 dihydrochloride],96.8,100,107 (inactive),95 (inactive)
Cl.NC1(C(=O)O)CC1 [1-Aminocyclopropanecarboxylic acid hydrochloride],100,102,96.5 (inactive),100 (inactive)
CC(C)c1cc(C(C)C)c(-c2csc(N(CCN(C)C)Cc3cccnc3)n2)c(C(C)C)c1,50.7,55.2,146 (active),146 (active)
COc1ccccc1N1CCN(CCN2C(=O)CC3(CCCC3)CC2=O)CC1.Cl.Cl [BMY 7378 dihydrochloride],98.3,98.9,90.3 (inactive),89.9 (inactive)
O=C(O)c1ccccc1Nc1cccc(C(F)(F)F)c1 [Flufenamic acid],103,105,91.9 (inactive),106 (inactive)
FC(F)(F)c1ccccc1-n1ccnc1 [1-[2-(Trifluoromethyl)phenyl]imidazole],100,96,96.5 (inactive),108 (inactive)
CCCC(CCC)C(=O)O [Valproic acid],100,111,97 (inactive),105 (inactive)
CC(C=CC1(O)C(C)=CC(=O)CC1(C)C)=CC(=O)O (racemic),103,103,99.5 (inactive),88.1 (inactive)
NC(Cc1ccc(Cl)cc1)C(=O)O (racemic),101,106,88.6 (inactive),87.6 (inactive)
CCCCCCCCCCCCCC(=O)O [Tetradecanoic acid],99.4,104,97.8 (inactive),102 (inactive)
CC(C)(C(=O)O)c1ccc(C(O)CCCN2CCC(C(O)(c3ccccc3)c3ccccc3)CC2)cc1.Cl (configuration not stated) [Fexofenadine hydrochloride],105,111,91.2 (inactive),90.5 (inactive)
"O=C1c2c(O)cc(O)cc2OC(c2ccc(O)c(O)c2)C1O (single isomer, unassigned; (+)) [(+)-Taxifolin]",99.5,83.9,105 (inactive),102 (inactive)
CN(C)CCCN1c2ccccc2CCc2ccccc21.Cl [Imipramine hydrochloride],108,98.4,97.2 (inactive),105 (inactive)
"CCCCCCCC(=O)OCC(CO)OC(=O)CCCCCCC (configuration not stated) [1,2-Dioctanoyl-SN-glycerol]",98.8,101,92.3 (inactive),98.6 (inactive)
Cc1cccc2c3c(ccc12)C1=C(C(=O)C3=O)C(C)CO1 (configuration not stated) [Dihydrotanshinone],53.6,33.6,111 (inactive),106 (inactive)
CC(=O)OCC(=O)C1(O)CCC2C3CCC4=CC(=O)CCC4(C)C3C(=O)CC21C (configuration not stated) [Cortisone 21-acetate],101,120,97.5 (inactive),89.1 (inactive)
"COC1=CC(=O)CC(C)C12Oc1c(Cl)c(OC)cc(OC)c1C2=O (single isomer, unassigned; (+)) [(+)-Griseofulvin]",100,108,99.2 (inactive),95.6 (inactive)
Cl.Fc1cccc(CN(C2=NCCN2)c2c(Cl)cccc2Cl)c1 [IMID-4F hydrochloride],99.4,99.7,102 (inactive),134 (inactive)
